# Results reported in the supplement of paper PMC12636033.
# ± gives the standard deviation of the averaged measurements. Over roughly 33,000 sequences, “E-score (rank enrichment, -0.5 to 0.5)” has its median near -0.0068; the highest 2% begin near 0.24. For the sample, the highest values were picked, then their nearest neighbours and some sequences at random.
# Test system: muMax20 (Max(13-93) K31hArg/K57hArg, M65Nle)
# Assay: PBM 8-mer E-score (E-score (rank enrichment, -0.5 to 0.5)); higher = stronger preferential binding
# Protocol: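 Protein binding microarray (universal PBM chip covering all 10-mers in fixed probe flanks) with chemically synthesized human Max(13-93) bHLH-LZ analogs (not full-length Max) bearing noncanonical residues (hArg, Tha, Aib, Nle at 65) and aromatic Cys staples. Read-out per 8-mer (and its reverse complement): E-score (rank-based enrichment, -0.5 to 0.5) and Z-score of median probe intensity.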
row,Sequence,PBM 8-mer E-score
1,GATGCTGC,-0.0878 ± 0.08
2,ATAAATTG,0.157 ± 0.013
3,CAATGTGA,0.148 ± 0.0073
4,AGTATTTA,0.222 ± 0.019
5,ATATGTGA,0.32 ± 0.08
6,CCAAATAC,0.13 ± 0.031
7,CATCCGGC,-0.291 ± 0.032
8,CTCACGGA,-0.205 ± 0.023
9,CCTACCCC,0.0896 ± 0.026
10,AAATACAG,0.209 ± 0.07
11,ACACAAAG,0.23 ± 0.078
12,CCTCTCTC,-0.045 ± 0.086
13,ATTGCAGA,-0.0371 ± 0.034
14,GACACTGA,-0.11 ± 0.068
15,ATTAATAG,0.255 ± 0.09
16,ACACACGT,0.338 ± 0.01
17,GCCGCCCA,-0.267 ± 0.094
18,AAGTCACG,0.0988 ± 0.052
19,CCCAGTAG,-0.0372 ± 0.037
20,AGTAATAA,0.271 ± 0.0094
21,CCTTTACA,0.173 ± 0.094
22,AATTACAA,0.209 ± 0.066
23,ATAAATAC,0.263 ± 0.071
24,CTATTATA,0.0941 ± 0.095
25,AATATAGA,0.292 ± 0.049

row,Sequence,PBM 8-mer E-score
1,CGGGAAGA,-0.0577 ± 0.15
2,ATTTAGAC,0.0494 ± 0.067
3,AACGGAGT,-0.013 ± 0.052
4,GATGTATA,0.103 ± 0.14
5,ACGTGGCG,0.165 ± 0.085
6,ACATGCTC,0.237 ± 0.091
7,AGCAACAA,-0.0639 ± 0.14
8,ATTAACAA,0.246 ± 0.052
9,TAAGCATA,0.11 ± 0.096
10,CAAAACAC,-0.0123 ± 0.11
11,GCACGTAC,-0.051 ± 0.064
12,ACACTTCT,-0.0487 ± 0.018
13,ATGTATCA,0.135 ± 0.08
14,CTATAAAA,0.0172 ± 0.079
15,CCCAGAGC,-0.115 ± 0.017
16,GCCACCCC,-0.0921 ± 0.047
17,AACCTTCC,0.0123 ± 0.0059
18,ATCTCAAT,0.0437 ± 0.22
19,GAAATGTA,0.0974 ± 0.0077
20,ACCATACA,0.144 ± 0.051
21,ACGCCTCG,-0.092 ± 0.092
22,TGAGCGCA,-0.0144 ± 0.0021
23,GTATTAAA,0.178 ± 0.049
24,ACTAACAA,0.236 ± 0.048
25,ATTGCTGG,-0.0565 ± 0.13

row,Sequence,PBM 8-mer E-score
1,ACACACGG,0.00898 ± 0.047
2,CCGGACCC,-0.294 ± 0.09
3,GATAAATA,0.149 ± 0.036
4,ACGCGTGC,0.253 ± 0.042
5,CAAATATA,0.162 ± 0.027
6,GAGAGTCA,0.0012 ± 0.088
7,CACATATC,0.149 ± 0.067
8,CATAATTA,0.237 ± 0.031
9,ATGTTTGA,0.207 ± 0.051
10,TCCATTAA,-2.5e-05 ± 0.096
11,ACAAAGAT,0.137 ± 0.027
12,CCATATCA,0.0749 ± 0.018
13,CAAGATAC,0.153 ± 0.0086
14,CTAGTAAC,0.196 ± 0.0053
15,AAAGCAGA,0.176 ± 0.01
16,AGATCTTC,-0.15 ± 0.053
17,ATATGCCG,0.0671 ± 0.1
18,CTCCTAGC,-0.136 ± 0.081
19,GATCAACA,0.0109 ± 0.0053
20,ATACTTCA,0.0693 ± 0.032
21,ACGGAATA,-0.0839 ± 0.0017
22,TATACATA,0.237 ± 0.023
23,GTAAAGTA,0.284 ± 0.074
24,ACATGAGT,0.0854 ± 0.027
25,CATGCCAA,0.158 ± 0.078

row,Sequence,PBM 8-mer E-score
1,ATGGTAAG,0.0283 ± 0.054
2,ATTGTAAA,0.244 ± 0.021
3,AGCTGTAC,-0.0262 ± 0.13
4,TAGTGTGA,0.15 ± 0.12
5,GCCGACAA,-0.268 ± 0.068
6,GGGGGACC,-0.296 ± 0.013
7,AGTTGAAG,0.0533 ± 0.067
8,AAACTTGA,0.241 ± 0.0031
9,AACACATT,0.0928 ± 0.081
10,ATGTTACA,0.239 ± 0.025
11,AAGGCCGC,-0.00405 ± 0.027
12,GGTGAAGA,-0.0661 ± 0.032
13,TGTAATAA,0.189 ± 0.076
14,ACAACAAA,0.163 ± 0.0084
15,ACAAAGAC,0.226 ± 0.034
16,GGCACAGA,-0.0856 ± 0.03
17,AACATAAG,0.13 ± 0.07
18,GACCGAGC,-0.276 ± 0.069
19,GACGTGAC,0.0637 ± 0.034
20,ATGTGTTC,-0.0235 ± 0.019
21,CATAGGTC,-0.0151 ± 0.052
22,CCCACCCA,0.269 ± 0.099
23,GGGCTAAC,-0.0713 ± 0.048
24,AATTTTCG,0.0133 ± 0.1
25,CTACCGAA,-0.1 ± 0.022

row,Sequence,PBM 8-mer E-score
1,CAGGCTGG,-0.172 ± 0.05
2,GTGTTATA,0.2767 ± 0.0021
3,ATCTTGAC,0.00194 ± 0.029
4,CGATGGAG,-0.153 ± 0.037
5,ACTATGAT,0.0767 ± 0.069
6,CCGTGGAC,-0.13 ± 0.12
7,CGACCTGC,-0.105 ± 0.063
8,ATCCTTGG,-0.0154 ± 0.11
9,ACACGCGT,0.238 ± 0.014
10,GAATATAA,0.264 ± 0.023
11,CAAGGTAC,0.0659 ± 0.12
12,TCCGCACA,-0.187 ± 0.04
13,CATGTTTC,0.143 ± 0.045
14,ATATGCTC,0.171 ± 0.015
15,TAAGATAA,0.0507 ± 0.17
16,GACACGAC,0.0582 ± 0.097
17,ATACAAAA,0.305 ± 0.0098
18,CACGCGGA,0.289 ± 0.066
19,AAATAATA,0.232 ± 0.013
20,CGCCATTA,-0.0752 ± 0.029
21,AGTATAAC,0.097 ± 0.009
22,AAAAGTAA,0.12 ± 0.033
23,GTGATTAA,0.256 ± 0.066
24,ACATAGGC,0.126 ± 0.0047
25,AATTATTA,0.309 ± 0.036

row,Sequence,PBM 8-mer E-score
1,ACTGTTCC,-0.187 ± 0.12
2,AAAGACGA,0.246 ± 0.0064
3,AAATCAAA,0.2624 ± 0.00016
4,GATGCTGA,-0.131 ± 0.16
5,AATGAAAA,0.13 ± 0.0019
6,AAACTGGA,0.098 ± 0.12
7,ACGTGCCG,0.207 ± 0.098
8,CATATACA,0.254 ± 0.031
9,ATAAGGTC,0.218 ± 0.028
10,ACTCCAGA,-0.0288 ± 0.033
11,AGTACACA,0.22 ± 0.037
12,TACTGTGA,0.0496 ± 0.099
13,AACCACGC,-0.0767 ± 0.24
14,AAACTCGG,-0.00029 ± 0.062
15,AATTTATA,0.247 ± 0.059
16,AGTAATCA,0.109 ± 0.12
17,AGCACGTC,-0.139 ± 0.096
18,ATGCAACC,0.225 ± 0.014
19,CACGAATG,0.101 ± 0.063
20,CTTTTCAA,0.144 ± 0.06
21,CTAGTGCA,0.0056 ± 0.097
22,AAAAACGA,0.297 ± 0.0076
23,ATAGAATG,0.138 ± 0.018
24,CATAAAAA,0.254 ± 0.044
25,ACATGTGG,0.335 ± 0.035

row,Sequence,PBM 8-mer E-score
1,ATTAACAG,0.0428 ± 0.24
2,ATCTGACG,-0.0395 ± 0.07
3,TGCACCCA,0.0653 ± 0.034
4,CATGGTAG,0.0279 ± 0.022
5,ACGCACGA,0.0808 ± 0.025
6,TATAGTCA,0.246 ± 0.027
7,ATTCATTA,0.177 ± 0.078
8,CTGTGATA,-0.0301 ± 0.17
9,CTATTAAA,0.159 ± 0.025
10,GAGATTGC,-0.148 ± 0.0026
11,GAAACACA,0.0586 ± 0.066
12,AAAATGGA,0.298 ± 0.036
13,CACAATAC,0.126 ± 0.028
14,ATAACACA,0.186 ± 0.067
15,AACATTGA,0.0179 ± 0.032
16,CGAATATA,0.237 ± 0.065
17,CTTGTATC,0.0905 ± 0.026
18,GAAAAACA,0.16 ± 0.037
19,ACCAAAAT,0.168 ± 0.03
20,ATGCAATC,0.126 ± 0.089
21,AACGCCAC,-0.111 ± 0.023
22,AGCTCCTA,-0.251 ± 0.015
